Reference: PubChem BioAssay AID1159580 (chemical genetic matrix, 2015)
Out of some 5,500 compounds screened, about 2,000 (36%) were called active. Roughly 18% stayed inconclusive and do not appear here. Cut-off read from the data, not from the text of the source: active = normalized growth mostly below about 0.91 (no sharp cut-off); inconclusive = no clear call, values can overlap the other calls; inactive = mostly above about 0.92. The list shows a part of the results.

Assay: chemical genetic growth profiling, strain panel (AID 1159580);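 note: tested at 20 µM; growth read once vehicle control cultures reached saturation at 30 °C; 1 = growth at the plate median or of vehicle wells; lower values mean less growth of the strain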
Conditions: S. cerevisiae deletion strains, growth OD
[1] = locus YAR019C, strain CDC15, stronger effect = lower value
[2] = locus YBL105C, strain PKC1, stronger effect = lower value
[3] = locus YBR135W, strain CKS1, stronger effect = lower value
[4] = locus YBR136W, strain MEC1, stronger effect = lower value
[5] = locus YBR160W, strain CDC28, stronger effect = lower value
[6] = locus YDL017W, strain CDC7, stronger effect = lower value
[7] = locus YDL028C, strain MPS1, stronger effect = lower value
[8] = locus YDL101C, strain DUN1, stronger effect = lower value
[9] = locus YDL108W, strain KIN28, stronger effect = lower value
[10] = locus YDL132W, strain cdc53, stronger effect = lower value
[11] = locus YDL214C, strain PRR2, stronger effect = lower value
[12] = locus YDR052C, strain DBF4, stronger effect = lower value
[13] = locus YDR054C, strain cdc34, stronger effect = lower value
[14] = locus YDR226W, strain ADK1, stronger effect = lower value
[15] = locus YDR477W, strain SNF1, stronger effect = lower value
[16] = locus YER123W, strain YCK3, stronger effect = lower value
[17] = locus YER133W, strain GLC7, stronger effect = lower value
[18] = locus YFL009W, strain cdc4, stronger effect = lower value
[19] = locus YFL029C, strain CAK1, stronger effect = lower value
[20] = locus YFR003C, strain YPI1, stronger effect = lower value
[21] = locus YFR019W, strain FAB1, stronger effect = lower value
[22] = locus YFR028C, strain CDC14, stronger effect = lower value
[23] = locus YGR040W, strain KSS1, stronger effect = lower value
[24] = locus YGR052W, strain FMP48, stronger effect = lower value
[25] = locus YGR092W, strain DBF2, stronger effect = lower value
[26] = locus YHR030C, strain SLT2, stronger effect = lower value
[27] = locus YHR079C, strain IRE1, stronger effect = lower value
[28] = locus YHR082C, strain KSP1, stronger effect = lower value
[29] = locus YHR205W, strain SCH9, stronger effect = lower value
[30] = locus YIL147C, strain SLN1, stronger effect = lower value
[31] = locus YJL095W, strain BCK1, stronger effect = lower value
[32] = locus YJL128C, strain PBS2, stronger effect = lower value
[33] = locus YJL157C, strain FAR1, stronger effect = lower value
[34] = locus YJR016C, strain ILV3, stronger effect = lower value
[35] = locus YJR066W, strain TOR1 (second series), stronger effect = lower value
[36] = locus YJR066W, strain TOR1, stronger effect = lower value
[37] = locus YKL048C, strain ELM1, stronger effect = lower value
[38] = locus YKL067W, strain YNK1, stronger effect = lower value
[39] = locus YKL101W, strain HSL1, stronger effect = lower value
[40] = locus YKL193C, strain SDS22, stronger effect = lower value
[41] = locus YKL203C, strain TOR2, stronger effect = lower value
[42] = locus YLR113W, strain HOG1, stronger effect = lower value
[43] = locus YLR133W, strain CKI1, stronger effect = lower value
[44] = locus YLR403W, strain SFP1, stronger effect = lower value
[45] = locus YML070W, strain DAK1, stronger effect = lower value
[46] = locus YMR001C, strain CDC5, stronger effect = lower value
[47] = locus YMR205C, strain PFK2 (second series), stronger effect = lower value
[48] = locus YMR277W, strain FCP1, stronger effect = lower value
[49] = locus YNL006W, strain LST8, stronger effect = lower value
[50] = locus YNL020C, strain ARK1, stronger effect = lower value
[51] = locus YNL161W, strain CBK1, stronger effect = lower value
[52] = locus YNL183C, strain NPR1, stronger effect = lower value
[53] = locus YNL207W, strain RIO2, stronger effect = lower value
[54] = locus YNL222W, strain SSU72, stronger effect = lower value
[55] = locus YNL307C, strain MCK1 (second series), stronger effect = lower value
[56] = locus YOL078W, strain AVO1, stronger effect = lower value
[57] = locus YOL136C, strain PFK27, stronger effect = lower value
[58] = locus YOR061W, strain CKA2, stronger effect = lower value
[59] = locus YOR119C, strain RIO1, stronger effect = lower value
[60] = locus YOR231W, strain MKK1, stronger effect = lower value
[61] = locus YOR329C, strain SCD5, stronger effect = lower value
[62] = locus YPL031C, strain PHO85, stronger effect = lower value
[63] = locus YPL153C, strain RAD53, stronger effect = lower value
[64] = locus YPL204W, strain HRR25, stronger effect = lower value
[65] = locus YPL209C, strain IPL1, stronger effect = lower value
[66] = locus YPL256C, strain CLN2, stronger effect = lower value
[67] = locus YPR025C, strain CCL1, stronger effect = lower value
[68] = locus YPR106W, strain ISR1, stronger effect = lower value
[69] = locus YPR111W, strain DBF20, stronger effect = lower value
[70] = strain NNK1, stronger effect = lower value
[71] = strain TSCII, stronger effect = lower value

Measured: normalized growth

C[C@@H](Nc1ncnc2sc3c(c12)CCCC3)c1ccccc1
inactive: [1] 0.955 | [2] 0.955 | [3] 0.953 | [4] 0.958 | [5] 0.942 | [6] 0.961 | [7] 0.954 | [8] 0.945 | [9] 0.95 | [10] 0.951 | [11] 0.904 | [12] 0.963 | [13] 0.94 | [14] 0.963 | [15] 0.932 | [16] 0.895 | [17] 0.928 | [18] 0.951 | [19] 0.949 | [20] 0.958 | [21] 0.941 | [22] 0.951 | [23] 0.913 | [24] 0.954 | [25] 0.901 | [26] 0.924 | [27] 0.914 | [28] 0.944 | [29] 0.877 | [30] 0.954 | [31] 0.931 | [32] 0.889 | [33] 0.916 | [34] 0.963 | [35] 0.901 | [36] 0.969 | [37] 0.907 | [38] 0.917 | [39] 0.891 | [40] 0.953 | [41] 0.967 | [43] 0.919 | [44] 0.89 | [45] 0.893 | [46] 0.951 | [47] 0.919 | [48] 0.951 | [49] 0.956 | [50] 0.915 | [51] 0.954 | [52] 0.918 | [53] 0.944 | [54] 0.949 | [55] 0.912 | [56] 0.955 | [57] 0.893 | [58] 0.916 | [59] 0.979 | [60] 0.844 | [61] 0.959 | [62] 0.942 | [63] 0.918 | [64] 0.932 | [65] 0.947 | [67] 0.949 | [68] 0.93 | [69] 0.922 | [70] 0.929 | [71] 0.951
active: [42] 0.766 | [66] 0.787

CC1CCC(C(C)C)C(N(Cc2ccccc2)C(=O)c2ccccc2)C1 (stereo unspecified)
inactive: [1] 0.996 | [2] 0.987 | [3] 0.986 | [4] 0.98 | [5] 0.986 | [6] 0.987 | [7] 0.994 | [8] 0.974 | [9] 0.986 | [10] 0.984 | [11] 0.961 | [12] 0.985 | [13] 0.991 | [14] 0.98 | [15] 0.98 | [16] 0.97 | [17] 0.978 | [18] 0.985 | [19] 0.994 | [20] 0.985 | [21] 0.954 | [22] 0.981 | [23] 0.963 | [24] 0.969 | [25] 0.946 | [26] 1.01 | [27] 1 | [28] 1.01 | [29] 0.911 | [30] 0.987 | [31] 0.923 | [32] 0.923 | [33] 0.979 | [34] 0.992 | [35] 0.959 | [36] 1.01 | [37] 0.958 | [38] 0.967 | [39] 0.932 | [40] 0.994 | [41] 1.01 | [42] 0.922 | [43] 0.945 | [44] 0.913 | [45] 0.961 | [46] 0.992 | [47] 0.976 | [48] 0.987 | [49] 0.988 | [50] 0.956 | [51] 0.984 | [52] 0.975 | [53] 0.979 | [54] 0.99 | [55] 0.898 | [56] 0.981 | [57] 0.925 | [58] 0.971 | [59] 1.05 | [60] 0.977 | [61] 0.991 | [62] 0.981 | [63] 0.983 | [64] 0.952 | [65] 0.986 | [66] 1.04 | [67] 0.988 | [68] 0.976 | [69] 0.948 | [70] 0.965 | [71] 0.985

CC(C)N(CCC(=O)c1ccc2ccccc2c1)Cc1ccccc1
active: locus YAL013W, strain DEP1, stronger effect = lower value 0.086 | locus YAL040C, strain CLN3, stronger effect = lower value 0.0757 | locus YCL061C, strain MRC1 (second series), stronger effect = lower value 0.0525 | locus YDR150W, strain NUM1, stronger effect = lower value 0.058 | locus YDR363W, strain ESC2, stronger effect = lower value 0.141 | locus YER002W, strain NOP16, stronger effect = lower value 0.0619 | locus YGR078C, strain PAC10, stronger effect = lower value 0.107 | locus YJR075W, strain HOC1, stronger effect = lower value 0.0706 | locus YMR307W, strain GAS1, stronger effect = lower value 0.0933 | locus YNL128W, strain TEP1, stronger effect = lower value 0.0691 | locus YNL153C, strain GIM3, stronger effect = lower value 0.0944 | locus YNL175C, strain NOP13, stronger effect = lower value 0.111 | locus YNL197C, strain WHI3, stronger effect = lower value 0.534 | locus YNL224C, strain SQS1, stronger effect = lower value 0.0703 | locus YOR083W, strain WHI5 (second series), stronger effect = lower value 0.124

CNCC[C@H](Oc1cccc2ccccc12)c1cccs1
inactive: [26] 0.991 | [27] 0.993 | [31] 1 | [36] 0.924 | [42] 1.02 | [52] 0.938 | [60] 0.988 | [66] 0.987

CNC(=O)Sc1c(-c2ccc(Cl)cc2)nn(C(=O)NC)c1SC
inactive: [1] 0.979 | [2] 0.961 | [3] 0.949 | [4] 0.952 | [5] 0.961 | [6] 0.949 | [7] 0.941 | [8] 0.958 | [9] 0.94 | [10] 0.978 | [12] 0.939 | [13] 0.985 | [14] 0.952 | [18] 0.962 | [19] 0.974 | [20] 0.946 | [22] 0.985 | [30] 0.934 | [32] 0.911 | [34] 0.969 | [40] 0.97 | [46] 0.971 | [48] 0.979 | [49] 0.971 | [51] 0.954 | [53] 0.964 | [54] 0.969 | [56] 0.981 | [61] 0.977 | [65] 0.97 | [67] 0.973 | [68] 0.994 | [69] 0.982 | [70] 0.996 | [71] 0.977
active: [11] 0.319 | [15] 0.428 | [16] 0.199 | [17] 0.485 | [21] 0.264 | [23] 0.413 | [24] 0.315 | [25] 0.266 | [26] 0.335 | [27] 0.324 | [28] 0.353 | [29] 0.446 | [31] 0.256 | [33] 0.315 | [35] 0.286 | [36] 0.302 | [37] 0.545 | [38] 0.335 | [39] 0.378 | [41] 0.491 | [42] 0.284 | [43] 0.397 | [44] 0.482 | [45] 0.297 | [47] 0.461 | [50] 0.342 | [52] 0.274 | [55] 0.233 | [57] 0.316 | [58] 0.355 | [59] 0.467 | [60] 0.315 | [62] 0.422 | [63] 0.337 | [64] 0.399 | [66] 0.368
